Results reported in PubChem BioAssay (NCI).
This is part of a sample that, as a whole, favours compounds with a hit. Of some 79,000 tested, about 15% had one in any assay. Calls of active or inactive are those of the source. No stated cut-off is given here; in the data, active means growth inhibition above about 70%; inactive means the rest.

Tests used:
[1] = NCI Yeast Anticancer Drug Screen. Data for the rad50 strain (AID 155);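 further: 0% = growth of vehicle-only cultures of the same strain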; conditions: S. cerevisiae rad50 strain growth inhibition; at 50.0 µM; stronger effect = higher value
Procedure, shortened: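 A DNA repair-deficient yeast mutant serves as the test organism; compound-induced growth inhibition is calculated against vehicle-treated cells.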

[2] = NCI Yeast Anticancer Drug Screen. Data for the mec2-1 strain (AID 157); conditions: S. cerevisiae mec2-1 strain, at 50.0 µM, stronger effect = higher value
Procedure, shortened: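 mec2-1 yeast strain, carrying an alteration in DNA damage repair or cell cycle control, was exposed to compounds; growth inhibition was measured relative to vehicle-treated controls.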

[3] = NCI Yeast Anticancer Drug Screen. Data for the sgs1 mgt1 strain (AID 161);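 further: 0% = growth of cultures given vehicle only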; conditions: S. cerevisiae sgs1 mgt1 strain, at 50.0 µM, stronger effect = higher value
Procedure, shortened: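 This yeast growth screen uses a strain with defined DNA-repair lesions; compound-treated growth is compared with vehicle-treated growth.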

[4] = NCI Yeast Anticancer Drug Screen. Data for the cln2 rad14 strain (AID 165);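 further: 0% = growth equal to vehicle treated cultures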; conditions: S. cerevisiae cln2 rad14 strain, at 50.0 µM, stronger effect = higher value
Procedure, shortened: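 Yeast carrying cln2 and rad14 alterations (cell cycle control and DNA damage repair) were exposed to compounds. Growth inhibition was measured against vehicle-treated controls.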

[5] = NCI Yeast Anticancer Drug Screen. Data for the bub3 strain (AID 167); conditions: S. cerevisiae bub3 mutant strain, at 50.0 µM, stronger effect = higher value
Procedure, shortened: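 Inhibition values come from growth of compound-treated mutant yeast normalised to vehicle-treated controls.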

[6] = NCI Yeast Anticancer Drug Screen. Data for the mlh1 rad18 strain (AID 175); conditions: S. cerevisiae mlh1 rad18 strain growth inhibition; at 50.0 µM; stronger effect = higher value
Procedure, shortened: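 Growth inhibition of the yeast strain was measured after compound exposure and expressed relative to vehicle-treated controls. The strain carries defined defects in DNA damage repair.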

Measured: growth inhibition

CCCCN(CCCC)CC(O)c1c2cccc(Cl)c2cc2c(Cl)cccc12 (stereo unspecified)
active: [1] 98.9% | [2] 99.5% | [3] 78.6% | [4] 93.3% | [5] 98.8% | [6] 99.1%

O=C(O)C(Cc1ccc(O)cc1)N=Cc1nc(-c2ccccc2)oc1O (stereo unspecified)
inactive: [1] -3.5% | [2] -3.5% | [3] 0.25% | [4] 3% | [5] -6.5% | [6] 0.7%

COC(=O)C(=O)Cc1cccc(OC(C)=O)c1C(=O)OC
inactive: [1] 8.55% | [2] 6.4% | [3] 6.6% | [4] -94% | [5] 9.35% | [6] 2.6%

C(=N\N=C\c1ccccn1)/c1ccccn1
inactive: [1] 9.65% | [2] -6.95% | [3] 5.5% | [4] 4.8% | [5] -3.7% | [6] 26.2%

CN(C)C1=Nc2ccccc2C(=S)N2CSCC12 (stereo unspecified)
inactive: [1] -29% | [2] -37.1% | [3] -16.9% | [4] -12.2% | [5] -63.8% | [6] -20.3%

C=C(C)C(=O)OC1C(C(C)CCCO)=C(CO)CC2OC(=O)C(=C)C21 (stereo unspecified)
inactive: [1] -15.9% | [2] -29.1% | [3] -14.5% | [4] -7.7% | [5] -10.3% | [6] -29.1%

C=CCOc1cc(NC(=S)c2ccoc2C)ccc1OC
inactive: [1] -17.4% | [2] -3.15% | [3] -10% | [4] -2.7% | [5] -3.35% | [6] -52.9%

O=C(c1ccccc1)c1c(O)c2ccccc2oc1=O
inactive: [1] -13.6% | [2] -24% | [3] -7.95% | [4] -16.8% | [5] -4.45% | [6] -4.5%

c1ccc(COC(c2ccccc2)(c2ccccc2)c2ccccc2)cc1
inactive: [1] -0.45% | [2] -2.2% | [3] 10.4% | [4] -8.55% | [5] -0.85% | [6] 27.9%

Nc1nc2c(C(=O)c3cccs3)nnn2c2cccc(Cl)c12
inactive: [1] -21.1% | [2] -21.1% | [3] -21.9% | [4] -12.2% | [5] -14.8% | [6] -2.25%

CC1(C)C2CCC(CCOC(=O)COc3ccc(Cl)cc3Cl)C1C2 (stereo unspecified)
inactive: [1] -13% | [2] -5.45% | [3] 1% | [4] -34.8% | [5] 5% | [6] 29%

Cc1cccc(NC(=O)NC2CCC(CC3CCCCC3)CC2)c1 (stereo unspecified)
inactive: [1] 16.7% | [2] 5.8% | [3] 7.2% | [4] -9.6% | [5] -1.55% | [6] 7.65%

CC1=NN(C(=O)c2ccc(Cl)cc2)C(=O)/C1=C/c1ccc(O)cc1
inactive: [1] -6.65% | [2] -16.6% | [3] -38.6% | [4] -7.55% | [5] -3.55% | [6] -19.9%

Oc1cc(-n2cccn2)c(O)cc1-n1cccn1
inactive: [1] 23.1% | [2] -4.75% | [3] 15.3% | [4] 5.25% | [5] 12.2% | [6] -39%

CC(C)C1NC(=O)NC1=O (stereo unspecified)
inactive: [1] -4% | [2] -23.2% | [3] -3.7% | [4] 10.7% | [5] 0.65% | [6] -4.4%

COc1cc(C)cc(OC)c1/C=C/C(=O)O
inactive: [1] 8.4% | [2] 11.1% | [3] -8.6% | [4] -13.6% | [5] 1.75% | [6] 2.25%

NC(Cc1cc(I)c(Oc2ccc(O)c(I)c2)c(I)c1)C(=O)O (stereo unspecified)
inactive: [1] -5.1% | [2] -1.35% | [3] -9.5% | [4] -27.5% | [5] -30.5% | [6] 33.4%

O=S(=O)(O)C(c1ccccc1)C(O)c1ccccc1 (stereo unspecified)
inactive: [1] 0.95% | [2] -8.95% | [3] -14.4% | [4] -25.2% | [5] -20.9% | [6] -0.25%

CC(C)Cc1cnc(CC(C)C)c(=O)[nH]1
inactive: [1] -13.6% | [2] -44.6% | [3] -28.1% | [4] 10.8% | [5] -40.2% | [6] -25.9%

CCc1c(Cc2[nH]c(Cc3[nH]c(C=O)c(C)c3CC)c(CC)c2CC)[nH]c(C=O)c1C
inactive: [1] 5.25% | [2] -7.5% | [3] -5.85% | [4] -45.9% | [5] -0.75% | [6] -8.75%

C1OC1CO[C@H]1CO[C@H]2[C@@H]1OC[C@@H]2OCC1CO1 (stereo partly specified)
inactive: [1] -9.35% | [2] -2.4% | [3] 8.05% | [4] -30.5% | [5] 18.1% | [6] 2.25%

N#Cc1c(O)c(C=O)c(=O)n2c1[nH]c1ccccc12
inactive: [1] -30.6% | [2] -45.5% | [3] -21.7% | [4] -8.15% | [5] 4.05% | [6] -0.05%

CCCC1OCC=CCO1
inactive: [1] 3.75% | [2] -23.6% | [3] -21.1% | [4] -1.45% | [5] -33.5% | [6] 20.4%

Cc1ccc(S(=O)(=O)OC2=C/C(=N\c3onc(C)c3C)c3ccccc3C2=O)cc1
inactive: [1] -41.6% | [2] -19.4% | [3] -27.9% | [4] -5.4% | [5] -15% | [6] -19.3%

NC(N)=NS(=O)(=O)c1ccc(Nc2c3ccccc3nc3c(C(=O)Nc4ccc(S(N)(=O)=O)cc4)ccc(Cl)c23)cc1
inactive: [1] -8.55% | [2] -2.1% | [3] -2.75% | [4] 29.8% | [5] -2.25% | [6] 7.85%

COc1cc(OC)c2nc(C)c3c(c2c1)SCC3
inactive: [1] -0.5% | [2] -23.1% | [3] 5.25% | [4] 7.4% | [5] 28.6% | [6] 20%

CCCC(=O)Nc1ccc(OCC)cc1
inactive: [1] -9.5% | [2] -4.1% | [3] -11.8% | [4] -49.5% | [5] -18.8% | [6] -16.6%

O=c1[nH]c2cc(Cl)ccc2nc1/C=C(\O)c1ccccc1
inactive: [1] 1.35% | [2] -18.9% | [3] -5.9% | [4] 4.55% | [5] -19.1% | [6] 20.1%

CS(=O)(=O)OC1CC/C=C\CCC1OS(C)(=O)=O (stereo unspecified)
inactive: [1] 1.3% | [2] 14.5% | [3] 12.3% | [4] -9.35% | [5] -15.4% | [6] -15.6%

CC(=O)Nc1cc2cc(N=CN(C)C)ccc2oc1=O
inactive: [1] -24.9% | [2] -43.4% | [3] -16.4% | [4] -10.8% | [5] -18.1% | [6] -7.4%

COc1cccc(NC(=O)C(=O)C(C(=O)c2ccccc2F)C2OC(=O)c3ccccc32)c1 (stereo unspecified)
inactive: [1] 15.6% | [2] 0.95% | [3] 35.5% | [4] 18.9% | [5] 7.85% | [6] 3.85%

COc1cc(C2C(Cl)C(=O)N2NC(=O)c2ccc(N)cc2)ccc1O (stereo unspecified)
inactive: [1] 5.15% | [2] -0.75% | [3] -25.1% | [4] -3.8% | [5] -16.4% | [6] -8.75%

CCNc1ncnc2c1cnn2C1CCCCC1
inactive: [1] 5.3% | [2] -7.15% | [3] -5.85% | [4] -35.9% | [5] 0.5% | [6] -2.5%

Cc1ccc(S(=O)(=O)C(CC(=O)O)c2ccccc2)cc1 (stereo unspecified)
inactive: [1] 0.35% | [2] 0.15% | [3] 6.15% | [4] 4.15% | [5] 1.7% | [6] 4.2%

COc1ccc(NC(=O)c2c(Br)c(Br)c(Br)c(Br)c2C(=O)O)c(Cl)c1
active: [1] 92.5% | [2] 88.7% | [3] 92% | [4] 83.5% | [5] 90.3% | [6] 95.2%

CC(=O)OC1(C)C(=O)OC/C2=C/CN(C)CCC(OC(=O)C(O)(C(C)Cl)CC1C)C2=O (stereo unspecified)
inactive: [1] 4.75% | [2] 2.9% | [3] -7.95% | [4] 13% | [5] -6.35% | [6] -43.9%

CC(=O)OC(c1ccc2c(c1)OCO2)C(C)(C)C (stereo unspecified)
inactive: [1] 17% | [2] 14.9% | [3] -7.3% | [4] -33.5% | [5] 8.7% | [6] 7.9%

Cc1ccc(NC2=N/C(=C/c3ccco3)C(Cl)=N2)cc1
inactive: [1] -21.5% | [2] -22.1% | [3] 14.5% | [4] -1.8% | [5] 3.8% | [6] -31.9%

CCOC(=O)C12CCC(=O)C=C1[C@@H](C)C(=O)CC2 (stereo partly specified)
inactive: [1] -20.1% | [2] -48.6% | [3] -41.1% | [4] -10.2% | [5] -34.7% | [6] -23.4%

COC(=O)c1nc2nnc(N)n2c(-c2ccc(Cl)cc2)c1C
inactive: [1] -6.3% | [2] 11.1% | [3] 7.25% | [4] -15.9% | [5] -4.35% | [6] 0.75%

Nc1ccccc1N=Cc1c(O)c2ccccc2oc1=O
inactive: [1] -8.55% | [2] -11% | [3] 2.7% | [4] 4.05% | [5] 4.25% | [6] 8.2%
